This is a sample that favours compounds with a hit; in the whole collection about 17% have one here.
TDP1 cell CPT – qHTS for Inhibitors of human tyrosyl-DNA phosphodiesterase 1 (TDP1): qHTS in cells in presence of CPT; chicken DT40 Tdp1-/-;hTDP1 cells + 20 nM CPT, ATP luminescence, 48 h; Potency, µM (titrated, usually from 46.2 µM), usual class: inhibitors; 420,000 compounds, 12% hits; also: nearly all actives have a fitted effect of over 55% in size
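Chicken DT40 Tdp1-/- cells stably complemented with human TDP1 were seeded at 400 cells/well in medium containing 20 nM camptothecin, exposed to pin-transferred compounds, and grown at 37 °C for at least 48 hr. Viability was read as ATP luminescence.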
ClpP mod – qHTS Assay for Activators of ClpP; purified B. subtilis ClpP, FRET peptide cleavage, 20 min; Potency, µM (top dose mostly 57.5 µM); 340,000 compounds, 1.9% hits; active = well fitted falling curve with a large enough effect; inconclusive = small, poorly fitted or top-dose-only effect; inactive = no such curve, though single readings can be large or run the other way; also: the source files actives as falling curves though it sought activators and does not explain the sign; nearly all actives have a fitted effect of over 65% in size
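Buffer: 100 mM Tris/HCl pH8, 100 mM KCl, 0.05% low protease BSA, 2.5% glycerol, 0.01% Tween-20. ClpP 10 microg/mL final; 20 min RT; delta FRET normalized to ADEP and DMSO controls.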
TDP1 cell noCPT – qHTS for Inhibitors of human tyrosyl-DNA phosphodiesterase 1 (TDP1): qHTS in cells in absence of CPT; DT40 Tdp1-/- hTDP1 cells, no CPT, ATP luminescence, 48 h; Potency, µM (titrated, usually from 46.2 µM), hits mostly inhibitors; 420,000 compounds, 15% hits; AID 686978, 2013; also: nearly all actives have a fitted effect of over 55% in size
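Camptothecin absent (DMSO only). Human TDP1-complemented DT40 knockout cells, 400 cells/well, 37 °C for minimum 48 hr; ATP measured via CellTiter-Glo, 30 min dark incubation, luminescence.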
TDP1 inh – qHTS Assay for Inhibitors of Tyrosyl-DNA Phosphodiesterase (TDP1); Tyrosyl-DNA phosphodiesterase 1 (Homo sapiens), Q9NUW8; recombinant TDP1, AlphaScreen DNA substrate cleavage; Potency, µM (series often up to 130 µM), hits mostly inhibitors; 350,000 compounds, 0.28% hits; also: nearly all actives have a fitted effect of over 40% in size
Target sequence (Q9NUW8 whole entry, looked up): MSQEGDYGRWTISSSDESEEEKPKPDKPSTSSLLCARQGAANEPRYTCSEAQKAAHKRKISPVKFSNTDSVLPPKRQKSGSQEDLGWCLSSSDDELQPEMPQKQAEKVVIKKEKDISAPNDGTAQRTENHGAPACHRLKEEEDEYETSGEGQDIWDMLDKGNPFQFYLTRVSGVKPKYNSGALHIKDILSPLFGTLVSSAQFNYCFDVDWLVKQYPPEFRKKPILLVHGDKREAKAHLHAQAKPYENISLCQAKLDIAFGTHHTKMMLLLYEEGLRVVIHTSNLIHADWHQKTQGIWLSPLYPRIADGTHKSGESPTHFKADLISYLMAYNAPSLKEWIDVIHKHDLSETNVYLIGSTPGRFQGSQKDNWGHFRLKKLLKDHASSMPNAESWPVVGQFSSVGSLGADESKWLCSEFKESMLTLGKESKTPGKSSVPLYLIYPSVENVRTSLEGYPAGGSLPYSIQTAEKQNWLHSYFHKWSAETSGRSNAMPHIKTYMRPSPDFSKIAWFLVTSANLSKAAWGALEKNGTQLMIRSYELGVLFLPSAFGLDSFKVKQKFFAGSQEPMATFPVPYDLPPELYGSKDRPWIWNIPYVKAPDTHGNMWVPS
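Recombinant human Tdp1 (E. coli-expressed, 1 nM final) preincubated with compounds 15 min at room temperature, then 5'-biotin/3'-phosphotyrosine-FITC DNA substrate (15 nM final) added for 5 min. AlphaScreen beads (10 ug/ml final) added 10 min; cleavage lowers signal.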
A number is an active result; i = inactive; ? = inconclusive; nt = no result given; [ ] = another dose, or the depositor's remark. Unless noted, calls follow the shape of the dose curve; as a rule, active = well fitted curve in the direction sought with a large enough effect; inconclusive = small, poorly fitted or top-dose-only effect, or another doubt; inactive = no such curve, though single readings can be large; an effect the other way counts as inactive or inconclusive.

SMILES	TDP1 cell CPT	ClpP mod	TDP1 cell noCPT	TDP1 inh
Cc1ccc(C2CCN(C(=O)c3cnn(-c4ccc(C)c(C)c4)c3C3CCN(C(=O)OC(C)(C)C)CC3)C2)cc1 (centres undefined)	10.3µM	i	13µM	i
O=S1(=O)N[C@@H](c2ccccc2)COc2cc(Br)ccc21	i	i	?	nt
Cc1nc2ccn(Cc3cccs3)c(=O)c2cc1C(=O)NCc1ccc(Br)cc1	?	i	?	i
Cc1ccccc1CN1CCN(S(=O)(=O)c2ccc(Cl)s2)CC1	23µM	i	?	i
COc1ccc(C(=O)Cn2nnc(-c3ccccc3NC(=O)C3CC3)n2)cc1	18.4µM	i	16.4µM	i
O=S(=O)(c1ccccc1)N1c2cc(Cl)ccc2Oc2nc3ccccc3nc21	?	i	10µM	i
COc1ccc(CNC(=O)CCC(=O)N2CCN(S(=O)(=O)c3ccc(Cl)cc3)CC2)cc1	i	i	i	i
Cc1ccc(C(=O)Nc2sc(C)c(C)c2C(=O)c2ccccc2)cc1	16µM	i	?	i
CCc1nc2c(OCC3COc4ccccc4O3)cccn2c1N(C)C(=O)c1ccccc1F (centres undefined)	21µM	i	21µM	nt
S=c1[nH]nc(-c2ccco2)n1/N=C/C(Cl)=C/c1ccccc1	?	nt	14.6µM	i
Cc1oc(-c2ccc(C(=O)NCc3ccccc3)cc2)nc1CS(=O)(=O)c1ccccc1	i	i	?	i
COc1ccccc1/C=N/NC(=O)c1cc2c(OC)c(OC)ccc2[nH]1	4.1µM	i	3.3µM	nt
COc1ccc(CC(N)c2csc(NC(=O)Nc3ccccc3C(C)(C)C)n2)cc1 (centres undefined)	?	i	?	nt
O=C(NCCCN1CCOCC1)c1sc2cc([N+](=O)[O-])ccc2c1Cl	i	nt	?	i
NS(=O)(=O)c1cc(C(=O)N=Nc2c(O)[nH]c3ccccc23)ccc1Cl	?	nt	18µM	i
COc1ccccc1-c1ccc2c(c1)C(C)(Cc1ccc(Cl)cc1)C(=O)N2 (centres undefined)	i	i	i	nt
CCn1nc(C)cc1C(=O)NCC1Cc2cccc(-c3cccnc3)c2O1 (centres undefined)	i[9.04 µM]	nt	?	nt
COc1cc(Cl)c(C)cc1NC(=O)CSCc1nc(-c2ccc(OC)c(OC)c2)no1	21µM	i	16µM	i
Cc1nc2ccccc2n1CCc1nc2c3ccccc3nc(SCC(=O)Nc3ccc(C(C)C)cc3)n2n1	12µM	i	9.2µM	i
O=C(c1cc([N+](=O)[O-])ccc1N1CCCCC1)N1CCc2ccccc21	15µM	nt	4.6µM	i
CCOc1ccc(NC(=O)c2sc3nc(-c4ccc(OC)cc4)cn3c2C)cc1	16µM	i	7.3µM	i
CC(C)(C)N1C(=O)[C@@H]2[C@H]3C(=CC[C@H]2C1=O)C(=O)[C@H]1O[C@H]1[C@H]3O	nt	nt	nt	i[21 µM]
O=C(Nc1ccccc1)c1cn(-c2ccccc2)nc1-c1ccccc1	?	i	16.4µM	i
CC(NC(=O)c1ccccc1)C(=O)OCC(=O)c1ccc(Br)cc1 (centres undefined)	i	i	i	nt
O=C(Nc1ccc2[nH]c3c(c2c1)CCCC3)c1ccco1	?	i	20.6µM	i
SMILES	TDP1 cell CPT	ClpP mod	TDP1 cell noCPT	TDP1 inh
COc1cccc(C(C)(O)c2nc(-c3cccc(C(F)(F)F)c3)cs2)c1 (centres undefined)	?	i	?	nt
CC(OCc1ccccc1)C(NC(=O)OC(C)(C)C)C(=O)NC1COC2CC(n3ccc(=O)[nH]c3=O)OC12 (centres undefined)	nt	nt	nt	i
COc1cc(Cl)c(C)cc1NC(c1ccccc1)c1nnc(-c2ccccc2Cl)o1 (centres undefined)	?	i	?	i
O=C(c1ccc(-n2cncn2)c([N+](=O)[O-])c1)N1CCN(S(=O)(=O)c2ccccc2F)CC1	i	14µM	?	i
CCc1ccc(C2C(C#N)=C(N)Oc3cc(N)ccc32)cc1 (centres undefined)	?	nt	?	i
C/C=C/c1cnc2c(c1)C(=O)N([C@H](C)CO)C[C@@H](C)[C@@H](CN(C)C(=O)NC1CCCC1)O2	i	i	i	nt
Cc1[nH]c2ccccc2c1SCC(=O)N1CCN(c2ccccc2)CC1	?	i	26µM	i
O=C(OCC(=O)N(CCc1ccccc1)Cc1ccccc1)c1ccc(F)c(S(=O)(=O)N2CCOCC2)c1	?	i	2.9µM	nt
COc1ccc(C(C)(O)c2nc(-c3ccccc3OC)cs2)cc1 (centres undefined)	9.2µM	i	13µM	nt
CC1(C)C(=O)N(CC(=O)Nc2cccc(F)c2)c2ccc(S(=O)(=O)N3CCCCC3)cc21	?	i	?	i
COc1cccc(N(CC(=O)N2CCC(C)CC2)S(=O)(=O)c2ccc(C)cc2)c1	21µM	i	15µM	i[12.3 µM]
O=C(COc1ccc(F)cc1)NCC1(N2CCOCC2)CCCCC1	?	i	i	i
Cn1nnnc1Sc1ncnc2scc(-c3ccc4c(c3)OCO4)c12	nt	nt	nt	i
Cc1cccc(NC(=S)N2CCN(c3cc(C)ccc3C)CC2)c1	?	i	?	i
O=C(NC1CCCCC1)C(c1ccccc1)N(Cc1ccco1)C(=O)Cn1cnc2ccccc21 (centres undefined)	23µM	i	23µM	i
O=C(Cn1c(-c2ccco2)nc2ccccc21)N1CCCCC1	i	16µM	i	i
Clc1cccc(Cl)c1CNc1ccc(N2CCCC2)cc1	6.51µM	nt	16.4µM	i
Cc1ccccc1-c1ccc2ncnc(-n3ccnc3)c2c1	20.6µM	nt	20.6µM	nt
Cc1ccc(NC(=O)Cn2c(=O)n(Cc3nc(-c4ccccc4)no3)c(=O)c3cc4c(cc32)OCO4)cc1F	i	i	?	i
CCOc1ccc(CNC(=O)c2cc3c(=O)n(Cc4cccs4)ccc3nc2C)cc1	9.2µM	i	?	i
O=C(Nc1c2c(nn1-c1ccc(F)cc1)CS(=O)(=O)C2)c1ccc2c(c1)OCO2	i	i	i	i
Cc1ccc(S(=O)(=O)NCCCNS(=O)(=O)c2ccccc2)cc1	i	i	i	nt
CC1=[N+](C)c2c(ccc3cccnc23)C1(C)C	0.33µM	nt	1.8µM	i
CC(C)CC(NC(=O)OC(C)(C)C)c1cn([C@@H](CCC(=O)OC(C)(C)C)C(=O)N2CCN(C(=O)OC(C)(C)C)CC2)nn1 (some centres undefined)	16µM	i	16µM	i
CCc1ccc(NC(=O)C2CCN(c3ncnc4c3nc3n4CCCCC3)CC2)cc1	?	i	?	i
O=C(O)c1cccnc1SC1CC(=O)N(c2ccc(OC(F)F)cc2)C1=O (centres undefined)	?	nt	14.6µM	nt

Bioassay records: PubChem, National Center for Advancing Translational Sciences (NCATS)
